Mdm2 MdmX PPI – human Mdm2/MdmX binding inhibition; O15151+Q00987; SaOS-2 split-luciferase Mdm2/MdmX complementation, luminescence; inhibition, % at 8 µM; hit rate 3% among 330,000;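 active = inhibition of at least 50% at 8 µM in the primary screen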
TIM10 inh – inhibits growth of TIM10 yeast strain | S. cerevisiae TIM10 strain growth, BacTiter-Glo luminescence, 24 h | inhibition, % at 10 µM | AID 463195 | hit rate 1.4% among 330,000;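 active = inhibition of 40% or more at the single tested concentration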;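 note: wild-type TIM10 isogenic control strain grown at permissive 25 °C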
tim10-1 inh – inhibits growth of tim10-1 mutant yeast. S. cerevisiae tim10-1 ts strain growth, BacTiter-Glo, 24 h. hit rate 2.2% among 330,000. AID 463190. inhibition, % at 20 µM;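 active = inhibition of at least 40%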;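 note: mutant grown at 25 °C; 0% = DMSO wells with yeast and 100% = wells holding no yeast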
tim23-1 inh – growth inhibitors of tim23-1 mutant yeast. S. cerevisiae tim23-1 growth, BacTiter-Glo luminescence, 24 h. inhibition, % at 20 µM. hit rate 1.3% among 330,000. AID 463212;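 active = growth inhibition of the mutant yeast at or above 50%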;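 note: temperature-sensitive mutant grown at 25 °C; plate controls were DMSO-treated mutant yeast for no effect and medium wells lacking yeast for full effect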
MPTP block – blocks calcium-induced mitochondrial swelling. hit rate 1.4% among 360,000. isolated mouse mitochondria, Ca2+ swelling absorbance, 30 min. inhibition, % at 10 µM;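 active = inhibition of 50% or more, scaled per plate between neutral and stimulator controls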;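 note: 0% = DMSO wells given calcium and 100% = 1 mM EGTA wells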
Mdm2-MdmX conf – confirmation of human Mdm2/MdmX interaction inhibitors | inhibition, % at 8 µM | AID 489028 | hit rate 55% among 10,000 | shares compounds with Mdm2 MdmX PPI | Mdm2-MdmX binding, luminescent assay; in the data active = inhibition above about 40%
FLuc counter – full-length luciferase inhibition in Mdm2/MdmX counter-screen; inhibition, % at 8 µM; hit rate 77% among 6,200; shares compounds with Mdm2 MdmX PPI; AID 504607; SaOS-2 full-length luciferase counterscreen, luminescence;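 active = mean inhibition at 8 µM reaching about 37%, which flags the compound as non-specific, limit read from the data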;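 note: p53-null SaOS-2 cells with luciferase driven by a doxycycline-inducible promoter; compound on cells about two nights before reading with doxycycline added after day one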
* marks the source's active call; other numbers are inactive results; . = no result given. A selection: hits, their analogues and other compounds. The true share with any hit is near 6.3%.

SMILES	Mdm2 MdmX PPI	TIM10 inh	tim10-1 inh	tim23-1 inh	MPTP block	Mdm2-MdmX conf	FLuc counter
CCCCN1C(=O)C(CC(=O)NC2CCCCC2)CC(C(=O)N(C(C)C)C(C)C)=C1C (centres undefined)	.	.	.	.	0	.	.
Cc1c(C(=O)OC/C(O)=C(\C#N)c2nc3ccccc3[nH]2)oc2ccc(Br)cc12	85*	-4	-4	-6	9	14	.
COc1ccc(NC(=O)C2=CC(c3cccs3)=NS(=O)(=O)N2C)cc1	55*	1	6	18	2	31	.
O=C(NCc1ccccc1)Nc1nnc([C@@H]2C[C@H](O)[C@@H](CO)O2)s1	.	.	.	.	-1	.	.
C#CC[N+](C)(C)CCCCCCCCC	51*	6	11	10	1	49*	74*
O=c1cc(CN2CCN(c3ccccc3F)CC2)c2cc(O)c(-c3ccccc3)cc2o1	3	-3	9	7	-11	.	.
COc1ccc2c(c1)c(CC(=O)Nc1ccc(C(C)=O)cc1)c(C)n2C(=O)c1ccc(Cl)cc1	-2	29	18	26	38	.	.
CCOC(=O)c1sc(NC(=O)CSc2nnnn2-c2ccccc2)c(C(=O)OCC)c1C	10	-21	-5	-4	3	.	.
CCOC(=O)c1c(C)[nH]c(C(=O)OCC(=O)N2CCc3ccccc32)c1C	70*	-26	15	-21	1	-10	.
Cc1cccn2c(=O)nc(SCC(=O)N3N=C(c4cccs4)CC3c3ccc(F)cc3)nc12 (centres undefined)	51*	3	9	17	-2	51*	71*
CCOC(=O)C1=C(C)NC(=S)N(C(C)=O)C1c1ccc(OC)c(OC)c1 (centres undefined)	57*	10	-3	19	4	8	.
CCCn1c(=N)n(CC(O)COc2cccc(C)c2)c2ccccc21 (centres undefined)	35	-17	0	14	2	.	.
CC1C(c2ccccc2)OCCN1C(=S)Nc1ccc(S(=O)(=O)N2CCCCC2)cc1 (centres undefined)	.	.	.	.	3	.	.
Cc1cccc(-c2cc(C(=O)Nc3ccc4c(c3)OCCO4)c3ccccc3n2)c1	27	15	17	32	2	.	.
COC(=O)CC1COc2ccccc2N1S(=O)(=O)c1ccc(OC)cc1 (centres undefined)	55*	-4	9	12	-1	51*	61*
Cc1ccc(CNC(=O)CSc2nc3c(sc4ccccc43)c(=O)n2CCCN2CCCC2)cc1	51*	8	14	34	1	48*	42*
COc1ccc(N(C)C(=O)c2cc3c(s2)-c2ccc(Cl)cc2S(=O)(=O)C3)c(OC)c1	56*	-1	1	9	0	19	.
Cc1cc(C)c2cc(C#N)c(SCC(=O)Nc3ccc4c(c3)OCO4)nc2c1	80*	-23	7	-23	8	5	.
COC(=O)[C@@]1(Cc2ccccc2)[C@H]2C(=O)N(Cc3ccccc3)C(=O)[C@H]2[C@H]2CN=C(SCc3ccccc3)N21	89*	12	29	49	0	86*	35
Cc1ccnc(NC(c2ccccn2)c2c(C)[nH]c3ccccc23)c1 (centres undefined)	50	6	-4	4	-1	.	.
O=C(Cc1ccc(Cl)cc1)Nc1ccc(-c2nnc(-c3ccco3)o2)cc1	54*	7	14	-1	28	10	.
O=C(N/N=C/c1ccc(-c2ccc(S(=O)(=O)Nc3ncccn3)cc2)o1)c1cc2ccccc2cc1O	54*	-23	-38	-24	3	36	.
O=[N+]([O-])c1cc(C(F)(F)F)ccc1-n1nnc2ccccc21	64*	2	2	12	-1	10	.
CC(O)(c1cccc(F)c1)c1nc(-c2cc(F)cc(F)c2)cs1 (centres undefined)	.	.	.	.	3	.	.
Clc1ccc(-c2csc(Nc3cccnc3)n2)cc1	-11	21	8	4	2	.	.
CC1(c2nc3ccccc3[nH]2)c2ccccc2C(=O)N1C1CC1 (centres undefined)	.	.	.	.	-2	.	.

Screening results: PubChem BioAssay, Sanford-Burnham Center for Chemical Genomics
